From PubChem
Compounds with a hit are over-represented: about 2.4% of the library has one in this group of screens.
AmpC inh det: inhibitors of E. coli AmpC beta-lactamase with detergent | P00811 | purified AmpC, nitrocefin hydrolysis with detergent | Potency, µM (top dose mostly 28.7 µM) | actives 0.09% (n = 71,000); active = well fitted curve in the direction sought with a large enough effect; inconclusive = small, poorly fitted or top-dose-only effect
Target sequence (P00811 whole entry, looked up): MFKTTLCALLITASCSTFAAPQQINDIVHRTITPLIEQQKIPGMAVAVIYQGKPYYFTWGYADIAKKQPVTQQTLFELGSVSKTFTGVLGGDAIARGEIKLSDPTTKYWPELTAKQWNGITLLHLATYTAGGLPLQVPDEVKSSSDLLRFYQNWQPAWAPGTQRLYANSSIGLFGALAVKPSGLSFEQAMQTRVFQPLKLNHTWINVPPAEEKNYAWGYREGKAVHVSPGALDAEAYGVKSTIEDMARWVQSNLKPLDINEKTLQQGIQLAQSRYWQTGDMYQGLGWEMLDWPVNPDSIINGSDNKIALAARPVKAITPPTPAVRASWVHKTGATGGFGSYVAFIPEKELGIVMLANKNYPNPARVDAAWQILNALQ
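E. coli AmpC (5.3 nM) in 20 mM phosphate pH 7.0 with 0.01% Triton X-100, preincubated 15 min RT with compound; nitrocefin (2 uL of 800 uM stock) hydrolysis followed by 480 nm absorbance every 20 s over 4 min.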
AmpC nodet inh: AmpC beta-lactamase inhibition, detergent-free assay. P00811. AmpC nitrocefin hydrolysis, absorbance 480 nm, no detergent. Potency, µM (highest dose often 28.7 µM). actives 1.8% (n = 71,000)
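AmpC in 20 mM phosphate buffer pH 7.0 was preincubated 15 min at room temperature with compounds. Nitrocefin (800 uM stock) was then added and hydrolysis followed at 480 nm every 20 s for 4 min.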
SmPrx2 inh: inhibitors of Schistosoma mansoni peroxiredoxin 2. actives 0.07% (n = 65,000). AID 448. S. mansoni Prx2 activity coupled to TGR/GSH (TGR is thioredoxin glutathione reductase), NADPH fluorescence loss, qHTS. Potency, µM
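Enzyme mix: 100 uM NADPH, 25 nM TGR, 700 uM GSH, 50 nM Prx2 in 100 mM phosphate pH 7.4, 10 mM EDTA, 0.01% Tween-20. 15 min RT with compound; NADPH/GSH added, H2O2 starts reaction; NADPH fluorescence read 8 min.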
LT uptake inh: inhibitors of anthrax lethal toxin internalization; Potency, µM (titrated, usually from 40 µM), most hits filed as inhibitors; Cells, anthrax lethal toxin internalization, FRET ratio (460/530); actives 0.67% (n = 70,000); AID 912; note: nearly all actives have a fitted effect of over 50% in size
Large screens that a line does not name were inactive; [ ] = remark or other dose. Unless noted, calls come from the whole dose curve.

Cc1ccc(OCC(O)CN2CCN(Cc3ccc4c(c3)OCO4)CC2)c(C)c1 (configuration not stated)	LT uptake inh inconclusive
CC(=O)c1ccc(OCC(O)CN2CCCC(C)C2)cc1 (configuration not stated)	AmpC nodet inh 3.16µM[single pt active]
Cc1cccc(NC(=O)Nc2ccc(C#N)cc2)n1	none
COc1cc(SC)ccc1C(=O)Nc1ccc2c(c1)OCCO2	LT uptake inh 10µM
O=C(Nc1nc(-c2ccc(S(=O)(=O)N3CCCC3)cc2)cs1)c1cccs1	none
CC1(C)S[C@@H]2[C@H](NC(=O)C3(N)CCCCC3)C(=O)N2[C@@H]1C(=O)O	AmpC inh det 0.01µM, AmpC nodet inh 0.01µM
COc1ccc(-n2c(Cc3cc(=O)[nH]c(=O)[nH]3)nnc2SCC(=O)N2CCCC2)cc1	AmpC nodet inh 4µM[single pt active]
COc1cc(S(=O)(=O)NCc2ccc3c(c2)OCO3)ccc1Cl	LT uptake inh inconclusive
c1ccc(-c2cccc(N3CCC4(CCNCC4)CC3)c2)cc1	LT uptake inh 10µM
Cc1cc(=O)oc2c1ccc1oc(/C(=N/O)c3ccccc3)c(C)c12	LT uptake inh 10µM (no result: SmPrx2 inh)
C=N[C@H](C(=O)N[C@@H]1C(=O)N2[C@@H]1SC(C)(C)[C@@H]2C(=O)O)c1ccccc1	AmpC inh det 0.16µM, AmpC nodet inh 0.13µM, LT uptake inh inconclusive
CCOC(=O)c1cnc2c(C(F)(F)F)cccc2c1N1CCOCC1	none
O=C(CSc1nnc(Cc2cc(=O)[nH]c(=O)[nH]2)n1-c1ccccc1)N1CCCCC1	AmpC nodet inh 3.2µM[single pt active]
CCOC(=O)N1CCC(NC(=O)c2cc3c(-c4ccc(Cl)cc4)nn(C)c3s2)CC1	AmpC nodet inh 4µM[single pt active]
N#C/C(C(=O)c1ccccc1)=C1/SC=C(N)N1c1ccccc1	AmpC nodet inh 13µM
CCc1ccc(C2C(C#N)=C(N)SC(N)=C2C#N)s1	LT uptake inh 10µM
COc1ccccc1C(=O)Nc1ccc2c(c1)OCCO2	none
COC(=O)N1CCC2(CC1)CN(c1cccc(-c3ccccc3)c1)C2	none
CN(C)CCC(C#N)(c1ccccc1)c1ccccc1	none
Cc1oc(C)c2c(=O)ccc3c(c12)OC(N)=C(C#N)C3c1ccccc1 (configuration not stated)	none
CCCC(=O)c1ccc(N2CCN(C(=O)c3ccccc3Br)CC2)c(F)c1	LT uptake inh 13µM
c1ccc(-c2ccc(N3CC4(CCNCC4)C3)cc2)cc1	LT uptake inh 12.6µM
CCCCC/C=C\C/C=C\C/C=C\C/C=C\CCCC(=O)NCC(=O)O	none
Cc1cc(Nc2cccc(F)c2)nc(-c2ccccc2O)n1	LT uptake inh inconclusive
CCOC(=O)c1cnc2c(C)c(Cl)ccc2c1N1CCOCC1	AmpC nodet inh 4µM[single pt active]
CCCn1c(-c2ccc(F)cc2)nc2c(NC3CC4CCC(C3)N4C)nc(C)nc21 (configuration not stated)	none (no result: SmPrx2 inh)
CC1CCN(c2nc3c(c(=O)[nH]c(=O)n3C)n2Cc2ccccc2)CC1	none
CC[C@H](C)[C@@H]1O[C@]2(CC[C@@H]1C)C[C@H]1C[C@H](CC=C(C)[C@@H](O[C@H]3C[C@H](OC)[C@H](O[C@H]4C[C@H](OC)[C@H](O)[C@H](C)O4)[C@H](C)O3)[C@@H](C)C=CC=C3CO[C@@H]4[C@@H](O)C(C)=C[C@H](C(=O)O1)[C@@]34O)O2	SmPrx2 inh inconclusive, LT uptake inh inconclusive
COc1cc2nc(N3CC=[N+](C(=O)c4ccco4)CC3)nc(N)c2cc1OC	none
CCc1cc(=O)oc2cc(C)c3c(C)coc3c12	none
CCOc1ccccc1NC1c2ccccc2C(=O)N1c1ccc(C)cn1 (configuration not stated)	none
N#Cc1c(NC(=O)COC(=O)C2CC3C=CC2C3)oc(-c2ccccc2)c1-c1ccccc1 (configuration not stated)	AmpC nodet inh 10µM, LT uptake inh inconclusive
N#Cc1cccc(-c2nccc(NCc3ccccc3)n2)c1	none
CN(CC(=O)N1CCc2ccccc2C1)S(=O)(=O)c1ccc2c(c1)c(=O)n(C)c(=O)n2C	AmpC nodet inh 4µM[single pt active]
O=C(O)c1ccc2cc(-c3ccc(O)c(C45CC6CC(CC(C6)C4)C5)c3)ccc2c1	LT uptake inh 10µM (no result: AmpC inh det, AmpC nodet inh, SmPrx2 inh)
COc1cccc(Nc2cc(C)nc3ccccc23)c1	none
O=c1n(-c2ccccc2)c(=O)n2n1CC[C@H]1/C(=N\OCc3ccccc3)[C@H]3O[C@@H]3[C@@H](O)[C@@H]12	none (no result: AmpC inh det, AmpC nodet inh, SmPrx2 inh)
COc1cc2c(cc1OC)[C@]13CC[N@+]4(C)CC5=CCO[C@H]6CC(=O)N2[C@@H]1[C@@H]6[C@@H]5C[C@]34O	none
C=C(C)[C@H]1Cc2c(ccc3c2O[C@H]2COc4cc(OC)c(OC)cc4[C@@H]2C3=O)O1	LT uptake inh inconclusive
COC(=O)c1c(C)ccc2c(O)c3c(cc12)C(=O)c1c2c(cc(O)c1C3=O)[C@@]1(C)O[C@@](C)(O2)[C@@H](O)[C@H](N(C)C)[C@H]1O	none
O=C(CSc1nnc(Cc2cc(=O)[nH]c(=O)[nH]2)n1-c1ccc(Cl)cc1)NCC1CCCO1 (configuration not stated)	none
O=C(Nc1nnc(COc2ccccc2)s1)c1ccco1	none
Cc1cn([C@H]2C=C[C@H](CO)O2)c(=O)[nH]c1=O	none
CCN1CCCC1CNC(=O)c1cc2c(C)nc3ccccc3c2o1 (configuration not stated)	LT uptake inh inconclusive
O=C(CC1SC2=NCCN2C1=O)Nc1ccc(Br)cc1 (configuration not stated)	LT uptake inh inconclusive
O=C(Nc1nc(-c2cccs2)cs1)c1cccc(S(=O)(=O)N2CCCCC2)c1	AmpC nodet inh 7.9µM, LT uptake inh inconclusive
CCOC(=O)C1CCN(C(=O)CN(c2ccc(OC)cc2)S(=O)(=O)c2c(C)noc2C)CC1	none
Cc1ccc(S(=O)(=O)O[C@H]2C[C@@H](C(C)(C)C)CC[C@@H]2c2ccccc2)cc1	LT uptake inh inconclusive
CCCCC(=O)Nc1cc(N(C)C)nc2ccccc12	none
CCCC/C(C)=C/[C@@H](NP(=O)(c1ccccc1)c1ccccc1)c1ccccc1	LT uptake inh 10µM (no result: SmPrx2 inh)
Cc1ccccc1-c1nc(CS(=O)CC(=O)NCc2ccccc2)c(C)o1 (configuration not stated)	AmpC nodet inh 4µM[single pt active]
CC(C)c1cc(C(=O)Nc2cc(Cl)ccc2O)no1	LT uptake inh inconclusive
COc1ccc(-n2c(Cc3cc(=O)[nH]c(=O)[nH]3)nnc2SCC(=O)Nc2ccccc2)cc1	AmpC nodet inh inconclusive, LT uptake inh inconclusive
O=[N+]([O-])c1ccc(O[C@H]2O[C@@H](CO)[C@@H](O)[C@@H](O)[C@@H]2F)c([N+](=O)[O-])c1	none
c1ccc(CC2CCN(c3nc4ccccc4n4nnnc34)CC2)cc1	AmpC nodet inh 12.6µM
O=C1C(C2=C(O)c3ccccc3C2=O)=Nc2ccccc21	AmpC nodet inh 13µM
CCOC(=O)c1sc(NC(=O)CSc2nnc(-c3ccco3)n2CC)c(C(=O)OCC)c1C	LT uptake inh 10µM
O=c1c2ccccc2sn1-c1cc(S(=O)(=O)N2CCOCC2)ccc1N1CCOCC1	LT uptake inh 0.16µM
Cc1cc(C)cc(N(CC(=O)N2CCc3ccccc32)S(=O)(=O)c2c(C)noc2C)c1	AmpC nodet inh 4µM[single pt active], LT uptake inh 2µM
COc1ccc(S(=O)(=O)N(CCCN2CCCC2=O)Cc2cc3cc(C)c(C)cc3[nH]c2=O)cc1	SmPrx2 inh 58.2
